# In the supplement of paper PMC8728848:
# Many of the other results were omitted from the sample, so the strongest signals are more common in it than they were.
# B1: Epa13 (Candida glabrata) (protein)
# chain: MGSSHHHHHHSSGLVPRGSHMASDSSENGYAHGCSPSIRAKLKPGLSMEIYSYALRPTDDHCWDSAYLDPMFPRTGYLTHKLLGKAEGIIGPLNFLAKNPACIPAVSTLPLAFHFPKPFTITNFTMLLYGYLSPKKTGKYTFKLLADDLLLMNFGADNAFDCCSHDATKDNIGEYVAYSVWPGVNKNVTVYLESGIYYPLRLFFNNRDAIAQLDFAYYFNDSPIRQTDFSGMFFSIPDSVKCPANI
# Experiments:
# Assay in all cases: glycan array binding signal (z-score within array); higher = stronger binding
# Conditions in all cases: glycan notation: IUPAC condensed, linker removed
# [1] = molecular target: Fuc(a1-2)Gal(b1-3)GalNAc(b1-3)Gal
# In short: (§1)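 Glycan array data were curated from 3228 arrays in the Consortium for Functional Glycomics database and kept only where the protein sequence was available. Glycan names were converted to IUPAC-condensed notation, and columns mapping to the same glycan were averaged. The binding signal is a within-array Z-score, averaged across arrays of the same protein sequence at different concentrations or buffers and across linkers. Negative Z-scores can be read as non-binding.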
# [2] = molecular target: Fuc(a1-2)Gal(b1-3)[Fuc(a1-4)]GlcNAc(b1-3)[Fuc(a1-3)[Gal(b1-4)]GlcNAc(b1-6)]Gal(b1-4)Glc
# In short: as §1
# [3] = molecular target: Fuc(a1-2)Gal(b1-4)GlcNAc(b1-2)Man
# In short: as §1
# [4] = molecular target: Fuc(a1-2)Gal(b1-4)[Fuc(a1-3)]GlcNAc(b1-3)GalNAc
# In short: as §1
# [5] = molecular target: Fuc(a1-2)Gal(b1-4)[Fuc(a1-3)]GlcNAc(b1-3)[Neu5Ac(a2-6)Gal(b1-4)GlcNAc(b1-6)]Gal(b1-4)Glc
# In short: as §1
# [6] = molecular target: Fuc(a1-2)[Gal(a1-3)]Gal(b1-4)Glc
# In short: as §1
# [7] = molecular target: Fuc(a1-2)[Gal(a1-3)]Gal(b1-4)[Fuc(a1-3)]GlcNAc
# In short: as §1
# [8] = molecular target: Fuc(a1-2)[Gal(a1-4)]Gal(b1-4)GlcNAc
# In short: as §1
# [9] = molecular target: Fuc(a1-2)[GalNAc(a1-4)]Gal(b1-4)GlcNAc
# In short: as §1
# [10] = molecular target: Fuc(a1-3)[Gal(b1-4)]GlcNAc
# In short: as §1
# [11] = molecular target: Fuc(a1-3)[Gal(b1-4)]GlcNAc(b1-2)Man
# In short: as §1
# [12] = molecular target: Fuc(a1-3)[Gal(b1-4)]GlcNAc(b1-3)Gal(b1-4)[Fuc(a1-3)]GlcNAc(b1-3)Gal(b1-4)[Fuc(a1-3)]GlcNAc
# In short: as §1
# [13] = molecular target: Fuc(a1-3)[Gal3S(b1-4)]GlcNAc
# In short: as §1
# [14] = molecular target: Gal(a1-3)Gal(b1-3)GlcNAc(b1-6)GalNAc
# In short: as §1
# [15] = molecular target: Gal(a1-3)Gal(b1-4)GlcNAc(b1-2)Man
# In short: as §1
# [16] = molecular target: Gal(a1-3)Gal(b1-4)GlcNAc(b1-2)Man(a1-3)[Gal(a1-3)Gal(b1-4)GlcNAc(b1-2)Man(a1-6)]Man(b1-4)GlcNAc(b1-4)GlcNAc
# In short: as §1
# [17] = molecular target: Gal(a1-3)Gal(b1-4)GlcNAc(b1-3)GalNAc
# In short: as §1
# [18] = molecular target: Gal(a1-3)[Gal(a1-4)]Gal(b1-4)GlcNAc
# In short: as §1
# [19] = molecular target: Gal(a1-4)Gal(b1-3)GlcNAc(b1-2)Man(a1-3)[Gal(a1-4)Gal(b1-3)GlcNAc(b1-2)Man(a1-6)]Man(b1-4)GlcNAc(b1-4)GlcNAc
# In short: as §1
# Gal(a1-4)Gal(b1-4)Glc = molecular target: Gal(a1-4)Gal(b1-4)Glc
# In short: as §1
# Gal(a1-4)Gal(b1-4)GlcNAc = molecular target: Gal(a1-4)Gal(b1-4)GlcNAc
# In short: as §1
# [20] = molecular target: Gal(a1-4)Gal(b1-4)GlcNAc(b1-2)Man(a1-3)[Gal(a1-4)Gal(b1-4)GlcNAc(b1-2)Man(a1-6)]Man(b1-4)GlcNAc(b1-4)GlcNAc
# In short: as §1
# Gal(a1-4)GlcNAc = molecular target: Gal(a1-4)GlcNAc
# In short: as §1
# Gal(a1-6)Glc = molecular target: Gal(a1-6)Glc
# In short: as §1
# Gal(b1-2)Gal = molecular target: Gal(b1-2)Gal
# In short: as §1
# [21] = molecular target: Gal(b1-3)GalNAc(a1-3)[Fuc(a1-2)]Gal(b1-4)GlcNAc
# In short: as §1
# [22] = molecular target: Gal(b1-3)GlcNAc(b1-3)Gal(b1-4)GlcNAc
# In short: as §1
# [23] = molecular target: Gal(b1-3)GlcNAc(b1-6)Gal(b1-4)GlcNAc
# In short: as §1
# [24] = molecular target: Gal(b1-3)GlcNAc(b1-6)[Gal(b1-3)]GalNAc
# In short: as §1
# Gal(b1-4)Glc6S = molecular target: Gal(b1-4)Glc6S
# In short: as §1
# [25] = molecular target: Gal(b1-4)GlcNAc(a1-6)Gal(b1-4)GlcNAc
# In short: as §1
# [26] = molecular target: Gal(b1-4)GlcNAc(b1-2)[Gal(b1-4)GlcNAc(b1-6)]Man(a1-6)[GlcNAc(b1-4)][Gal(b1-4)GlcNAc(b1-2)[Gal(b1-4)GlcNAc(b1-4)]Man(a1-3)]Man(b1-4)GlcNAc(b1-4)[Fuc(a1-6)]GlcNAc
# In short: as §1
# [27] = molecular target: Gal(b1-4)GlcNAc(b1-3)Gal(b1-4)GlcNAc
# In short: as §1
# Gal4S6S(b1-4)GlcNAc = molecular target: Gal4S6S(b1-4)GlcNAc
# In short: as §1
# Gal6S(b1-4)GlcNAc = molecular target: Gal6S(b1-4)GlcNAc
# In short: as §1
# Gal6S(b1-4)GlcNAc6S = molecular target: Gal6S(b1-4)GlcNAc6S
# In short: as §1
# [28] = molecular target: GalNAc(b1-3)Gal(a1-4)Gal(b1-4)GlcNAc
# In short: as §1
# Glc(a1-4)Glc = molecular target: Glc(a1-4)Glc
# In short: as §1
# [29] = molecular target: GlcNAc(a1-4)Gal(b1-4)GlcNAc(b1-3)Gal(b1-4)GlcNAc
# In short: as §1
# [30] = molecular target: GlcNAc(a1-4)Gal(b1-4)GlcNAc(b1-3)Gal(b1-4)[Fuc(a1-3)]GlcNAc(b1-3)Gal(b1-4)[Fuc(a1-3)]GlcNAc
# In short: as §1
# [31] = molecular target: GlcNAc(b1-2)Man(a1-3)[GlcNAc(b1-4)][GlcNAc(b1-2)Man(a1-6)]Man(b1-4)GlcNAc(b1-4)[Fuc(a1-6)]GlcNAc
# In short: as §1
# [32] = molecular target: GlcNAc(b1-2)[GlcNAc(b1-4)]Man(a1-3)[GlcNAc(b1-2)Man(a1-6)]Man(b1-4)GlcNAc(b1-4)GlcNAc
# In short: as §1
# [33] = molecular target: GlcNAc(b1-2)[GlcNAc(b1-4)]Man(a1-3)[GlcNAc(b1-4)][GlcNAc(b1-2)Man(a1-6)]Man(b1-4)GlcNAc(b1-4)GlcNAc
# In short: as §1
# GlcNAc(b1-3)Gal = molecular target: GlcNAc(b1-3)Gal
# In short: as §1
# [34] = molecular target: GlcNAc(b1-3)Gal(b1-4)GlcNAc(b1-2)[GlcNAc(b1-3)Gal(b1-4)GlcNAc(b1-6)]Man(a1-6)[GlcNAc(b1-3)Gal(b1-4)GlcNAc(b1-2)Man(a1-3)]Man(b1-4)GlcNAc(b1-4)GlcNAc
# In short: as §1
# [35] = molecular target: Neu5Ac(a2-3)Gal(b1-4)GlcNAc(b1-2)Man(a1-3)[Neu5Ac(a2-6)Gal(b1-4)GlcNAc(b1-2)Man(a1-6)]Man(b1-4)GlcNAc(b1-4)GlcNAc
# In short: as §1
# [36] = molecular target: Neu5Ac(a2-3)Gal6S(b1-4)[Fuc(a1-3)]GlcNAc
# In short: as §1
# [37] = molecular target: Neu5Ac(a2-6)Gal(b1-4)GlcNAc(b1-2)Man(a1-3)[GlcNAc(b1-2)Man(a1-6)]Man(b1-4)GlcNAc(b1-4)GlcNAc
# In short: as §1
# [38] = molecular target: Neu5Ac(a2-6)Gal(b1-4)GlcNAc(b1-3)Gal(b1-4)GlcNAc
# In short: as §1
# [39] = molecular target: Neu5Ac(a2-6)Gal(b1-4)GlcNAc(b1-3)Gal(b1-4)GlcNAc(b1-3)GalNAc
# In short: as §1
# [40] = molecular target: Neu5Ac(a2-6)Gal(b1-4)GlcNAc(b1-6)[Gal(b1-3)]GalNAc
# In short: as §1
# [41] = molecular target: Neu5Ac(a2-8)Neu5Ac(a2-3)Gal(b1-4)GlcNAc
# In short: as §1
# Neu5Ac(b2-6)GalNAc = molecular target: Neu5Ac(b2-6)GalNAc
# In short: as §1
binder,measurement,setting,value
B1,glycan array binding signal (z-score),[1],0.112
same,glycan array binding signal (z-score),[2],-0.604
same,glycan array binding signal (z-score),[3],0.385
same,glycan array binding signal (z-score),[4],2.14
same,glycan array binding signal (z-score),[5],-0.526
same,glycan array binding signal (z-score),[6],-0.047
same,glycan array binding signal (z-score),[7],0.02
same,glycan array binding signal (z-score),[8],9.27
same,glycan array binding signal (z-score),[9],-0.453
same,glycan array binding signal (z-score),[10],-0.454
same,glycan array binding signal (z-score),[11],-0.124
same,glycan array binding signal (z-score),[12],-0.429
same,glycan array binding signal (z-score),[13],-0.351
same,glycan array binding signal (z-score),[14],1.13
same,glycan array binding signal (z-score),[15],0.125
same,glycan array binding signal (z-score),[16],4.93
same,glycan array binding signal (z-score),[17],0.561
same,glycan array binding signal (z-score),[18],1.47
same,glycan array binding signal (z-score),[19],4.04
same,glycan array binding signal (z-score),Gal(a1-4)Gal(b1-4)Glc,3.52
same,glycan array binding signal (z-score),Gal(a1-4)Gal(b1-4)GlcNAc,4.15
same,glycan array binding signal (z-score),[20],5.18
same,glycan array binding signal (z-score),Gal(a1-4)GlcNAc,7.08
same,glycan array binding signal (z-score),Gal(a1-6)Glc,13.2
same,glycan array binding signal (z-score),Gal(b1-2)Gal,4.04
same,glycan array binding signal (z-score),[21],-0.314
same,glycan array binding signal (z-score),[22],-0.418
same,glycan array binding signal (z-score),[23],-0.113
same,glycan array binding signal (z-score),[24],-0.014
same,glycan array binding signal (z-score),Gal(b1-4)Glc6S,0.255
same,glycan array binding signal (z-score),[25],0.075
same,glycan array binding signal (z-score),[26],-0.476
same,glycan array binding signal (z-score),[27],-0.291
same,glycan array binding signal (z-score),Gal4S6S(b1-4)GlcNAc,-0.32
same,glycan array binding signal (z-score),Gal6S(b1-4)GlcNAc,0.111
same,glycan array binding signal (z-score),Gal6S(b1-4)GlcNAc6S,2.69
same,glycan array binding signal (z-score),[28],-0.05
same,glycan array binding signal (z-score),Glc(a1-4)Glc,-0.521
same,glycan array binding signal (z-score),[29],0.04
same,glycan array binding signal (z-score),[30],-0.218
same,glycan array binding signal (z-score),[31],0.145
same,glycan array binding signal (z-score),[32],-0.393
same,glycan array binding signal (z-score),[33],-0.299
same,glycan array binding signal (z-score),GlcNAc(b1-3)Gal,-0.445
same,glycan array binding signal (z-score),[34],0.485
same,glycan array binding signal (z-score),[35],-0.354
same,glycan array binding signal (z-score),[36],-0.54
same,glycan array binding signal (z-score),[37],-0.413
same,glycan array binding signal (z-score),[38],-0.07
same,glycan array binding signal (z-score),[39],-0.142
same,glycan array binding signal (z-score),[40],-0.381
same,glycan array binding signal (z-score),[41],-0.449
same,glycan array binding signal (z-score),Neu5Ac(b2-6)GalNAc,-0.624
